Experimental findings from PubChem BioAssay (Tox21) are described below.

A number with no mark means an inactive call. Inconclusive results are not listed. The source made the active and inactive calls. The call rests on the fitted dose curve; in most records, active means well fitted curve in the direction sought with a large enough effect in the repeat runs; inconclusive means weak or mixed curves; inactive means no such curve, though single readings can be large; an effect the other way counts as inactive or inconclusive.

A short description of assay [1]: Human pregnane X receptor (PXR) small molecule agonists, qHTS cell viability counter screen (AID 1346977). Further: nearly all actives have a fitted effect of over 50% in size. The procedure, abridged: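 PXR-Luc HepG2 cells in medium with 5% charcoal-stripped FBS were pre-incubated 5hr, then exposed to compounds for 24hr at 37C. Viability was read in the same wells by CellTiter-Fluor fluorescence, reagent added after 23hr with a 1hr incubation.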

Assay [2] can be described thus: Caspase-3/7 induction in HepG2 cells by small molecules, qHTS assay (AID 1346978). Further: nearly all actives have a fitted effect of over 15% in size. A digest of the protocol: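 Wild-type HepG2 cells, 2,000/well, settled 5 hr at 37 C and 5% CO2, then compound-treated for 17 hr; caspase-3/7 activity read by luminescent Caspase-Glo 3/7 after 30 min at room temperature.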
Assay [3] can be described thus: Caspase-3/7 induction in CHO-K1 cells by small molecules, qHTS cell viability counter screen (AID 1346979). Further: nearly all actives have a fitted effect of over 35% in size. A digest of the protocol: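 Wild-type CHO-K1 cells were seeded at 1,500 per well, rested 5hr at 37 C, then exposed to compounds in DMSO. After 16hr, CellTiter-Fluor reagent was added and fluorescence read 1hr later as the viability measure.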
The nature of assay [4]: Caspase-3/7 induction in CHO-K1 cells by small molecules, qHTS assay (AID 1346980). Further: nearly all actives have a fitted effect of over 15% in size. The procedure, abridged: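 Wild-type CHO-K1 cells exposed to compounds for 17hr at 37 C, 5% CO2. Caspase-3/7 activity then measured by Caspase-Glo 3/7 luminescence after 30min at room temperature.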
Assay [5] is described as follows: Caspase-3/7 induction in HepG2 cells by small molecules, qHTS cell viability counter screen (AID 1346981). Further: series mostly up to about 92 µM; nearly all actives have a fitted effect of over 30% in size. The procedure, abridged:
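In this quantitative HTS counter screen, compounds delivered in DMSO were left on unmodified HepG2 cells for 16 hr at 37 C. Viability was then determined fluorometrically with CellTiter-Fluor, in parallel with caspase-3/7 induction in the same wells.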

The target of assay [6] is Nuclear receptor subfamily 1 group I member 2 (Homo sapiens) (UniProt O75469). Description: Human pregnane X receptor (PXR) small molecule agonists, qHTS assay (AID 1346982). Further: nearly all actives have a fitted effect of over 35% in size. Further: potency means the concentration at half of the fitted maximal effect. The procedure, abridged:
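Reporter HepG2 cells expressing PXR-Luc are cultured in charcoal-stripped FBS (5%), treated with compounds for 24 hr at 37 C, and assayed by ONE-Glo luminescence after 30 min at room temperature.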

Assay [7] concerns the target Cytochrome P450 2D6 (Homo sapiens) (UniProt P10635). Description: Cytochrome P450 Family 2 Subfamily D Member 6 (CYP2D6) small molecule antagonists: luciferase reporter qHTS assay (AID 1671196). Further: nearly all actives have a fitted effect of over 50% in size. Further: potency means the concentration at half of the fitted maximal effect. The procedure, abridged: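 Test chemicals meet CYP2D6 plus proluciferin substrate (10 min, RT); NADPH regenerating solution then drives turnover for 1 h. Detection reagent halts the reaction; luminescence measured after 20 min.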

Assay [8] deals with Nuclear receptor subfamily 1 group I member 2 (Rattus norvegicus) (UniProt Q9R1A7). Description: Rat pregnane X receptor (rPXR) activation by small molecules, qHTS assay (AID 1346983). Further: nearly all actives have a fitted effect of over 20% in size. To be noted: rPXR luciferase reporter cells, One-Glo luminescence, 24 h; max activation: stronger effect = higher value. A digest of the protocol: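 Cell-based rPXR activation assay: rPXR cells, 2,000 per well, rested 5hr at 37 C, then exposed to compounds in DMSO for 24 hr at 37 C. Luciferase activity read by One-Glo luminescence after 30 min at room temperature.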

Assay [9] deals with Nuclear receptor subfamily 1 group I member 2 (Homo sapiens) (UniProt O75469). Description: CYP3A4 induction through human pregnane X receptor (PXR) by small molecules, qHTS assay (AID 1346984). Further: nearly all actives have a fitted effect of over 40% in size. Further: potency means the concentration at half of the fitted maximal effect. The procedure, abridged:
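Induction measured in HepG2-based DPX-2 cells co-expressing human PXR and a CYP3A4 promoter-driven luciferase. After a 24-hour compound exposure, cells received CYP3A4 luciferin substrate at 3uM final for 3 hours, and light output was then recorded.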

Assay [10] shares this target. Description: Human pregnane X receptor (PXR) activation by small molecules, qHTS assay (AID 1346985). Further: nearly all actives have a fitted effect of over 40% in size. A digest of the protocol:
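DPX-2 cells (HepG2 co-transfected with a PXR response element and a CYP3A4-promoter luciferase construct) were seeded at 2,000 per well, rested 5 hr at 37C, then exposed to DMSO-dissolved compounds for 24 hr. Activation was read as luciferase luminescence.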
On the % scale 0 is the no-effect control and ±100 the full control effect.

Nuclear receptor subfamily 1 group I member 2 (Homo sapiens), sequence (O75469 whole entry, looked up): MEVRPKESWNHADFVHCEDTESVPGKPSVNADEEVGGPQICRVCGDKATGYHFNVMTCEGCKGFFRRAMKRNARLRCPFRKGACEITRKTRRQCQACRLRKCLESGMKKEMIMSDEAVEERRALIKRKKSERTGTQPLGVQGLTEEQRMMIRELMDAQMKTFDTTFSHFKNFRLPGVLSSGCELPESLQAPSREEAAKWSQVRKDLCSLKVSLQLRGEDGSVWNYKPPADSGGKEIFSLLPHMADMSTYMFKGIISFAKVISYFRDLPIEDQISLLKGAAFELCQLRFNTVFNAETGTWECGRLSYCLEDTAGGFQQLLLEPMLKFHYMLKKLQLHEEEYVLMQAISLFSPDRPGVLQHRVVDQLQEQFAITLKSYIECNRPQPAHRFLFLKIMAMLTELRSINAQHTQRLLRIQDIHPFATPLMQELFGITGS
Nuclear receptor subfamily 1 group I member 2 (Rattus norvegicus), sequence (Q9R1A7 whole entry, looked up): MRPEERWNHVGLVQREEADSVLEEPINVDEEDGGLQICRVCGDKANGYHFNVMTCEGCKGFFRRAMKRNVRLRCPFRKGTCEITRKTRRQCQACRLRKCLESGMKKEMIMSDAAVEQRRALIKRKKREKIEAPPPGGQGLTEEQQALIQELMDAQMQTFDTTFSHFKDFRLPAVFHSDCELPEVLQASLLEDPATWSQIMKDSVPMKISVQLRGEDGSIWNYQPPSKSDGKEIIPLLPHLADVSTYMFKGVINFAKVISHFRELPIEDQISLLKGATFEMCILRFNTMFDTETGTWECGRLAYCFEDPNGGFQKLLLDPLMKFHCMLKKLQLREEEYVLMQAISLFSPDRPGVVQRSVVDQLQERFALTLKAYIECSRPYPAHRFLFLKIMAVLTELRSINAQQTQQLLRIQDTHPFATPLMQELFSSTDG
Cytochrome P450 2D6 (Homo sapiens), sequence (P10635 whole entry, looked up): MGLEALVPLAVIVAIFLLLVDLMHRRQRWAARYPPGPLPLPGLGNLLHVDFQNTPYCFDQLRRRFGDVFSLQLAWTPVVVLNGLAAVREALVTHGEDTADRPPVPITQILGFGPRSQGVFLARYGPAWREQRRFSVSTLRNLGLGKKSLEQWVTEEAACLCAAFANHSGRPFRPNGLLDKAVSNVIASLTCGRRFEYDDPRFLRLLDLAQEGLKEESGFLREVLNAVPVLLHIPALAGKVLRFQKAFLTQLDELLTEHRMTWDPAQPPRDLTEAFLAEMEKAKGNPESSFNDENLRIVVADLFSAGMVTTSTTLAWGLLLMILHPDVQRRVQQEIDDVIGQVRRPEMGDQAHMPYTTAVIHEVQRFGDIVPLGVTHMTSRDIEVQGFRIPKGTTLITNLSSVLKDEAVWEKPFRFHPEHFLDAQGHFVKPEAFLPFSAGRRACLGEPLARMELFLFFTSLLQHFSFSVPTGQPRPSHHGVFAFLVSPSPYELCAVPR

For `NC(=O)Cc1cccc(C(=O)c2ccccc2)c1N`, the Potency entry in assay [1], in [2], in [3], in assay [5], in assay [6] and in assay [7] was “inactive” throughout. Besides, the call in assay [4] was inactive.

As for `CCCCCOc1ccc(C2SC(=O)NC2=O)cc1OCC` (configuration not stated), the Potency entry in [1], in [2], in [3], in assay [5] and in assay [7] was “inactive” each time. Moreover, in assay [4], the call was inactive. For the same compound, the Potency in assay [6] is 29.8 µM (active).

`C=Cc1ccccc1`: the Potency entry in assay [1], in assay [2], in assay [3], in [5], in assay [6] and in assay [7] was “inactive” throughout. Moreover, the result in assay [4] was inactive.

As to `CC(=O)OC1C2(C)CCC(C2)C1(C)C` (configuration not stated), the Potency result in assay [1], in assay [2], in assay [3], in assay [5] and in assay [7] was “inactive” throughout. Besides, in assay [4], the outcome was inactive.

`CN1CCN(c2c(F)cc3c(=O)c(C(=O)O)cn4c3c2SCC4)CC1`: the Potency entry in assay [1], in assay [2], in assay [3], in assay [5], in assay [9] and in assay [10] was “inactive” each time. Also, the result in assay [4] was inactive. For the same compound, in assay [8], the max activation is -4.92%.

`CN1C(=O)CC(c2ccccc2)C1=O` (configuration not stated): the Potency entry in assay [1], in [2], in assay [3], in assay [5] and in assay [7] was “inactive” in each case. Also, in assay [4], the outcome was inactive. The max activation in [8] is -2.73%.

For the compound `O=C1CCCc2ccccc21`, the Potency entry in assay [1], in [2] and in assay [3] was “inactive” throughout. For the same compound, in assay [4], the compound was classed as inactive. Further, in assay [6], the Potency was 39 µM (active).

Take `C=CC1CO1` (configuration not stated): the Potency entry in [1], in assay [2], in [3], in [5] and in [7] was “inactive” each time. Also, the compound was called inactive in [4].

Regarding `Cc1c(C(=O)NCCO)[n+](=O)c2ccccc2n1[O-]`, the Potency entry in assay [1], in [2], in assay [3], in [6], in [9] and in assay [10] was “inactive” throughout. Also, the Potency entry in assay [7] is “inactive”. For the same compound, the result in [4] was inactive. In addition, the max activation in assay [8] was -3.05%.

In the case of `COc1ccc(Nc2ccc(OC)cc2)cc1`, the Potency entry in assay [1], in assay [2], in assay [3] and in [5] was “inactive” in each case. In addition, the compound was called inactive in assay [4]. Besides, the Potency is 24.8 µM (active) in [6] and 36.2 µM (active) in assay [7].

For the compound `O=C1CCC(C2CCCCC2)CC1`, the Potency entry in assay [1], in assay [2], in [3], in [5] and in assay [7] was “inactive” in each case. Besides, in [4], the result was inactive.

Regarding `NNS(=O)(=O)c1ccc(Oc2ccc(S(=O)(=O)NN)cc2)cc1`, the Potency entry in assay [1], in assay [2], in assay [3], in [5] and in assay [7] was “inactive” each time. In addition, in assay [4], the compound was called inactive.

As to `CCOc1ccc(NS(=O)(=O)c2ccc(N)cc2)nn1`, the Potency result in assay [1], in assay [2], in assay [3], in assay [5] and in assay [7] was “inactive” in each case. The result in assay [4] was inactive.

On to `COc1ccccc1OCC(O)COC(N)=O` (configuration not stated), for which the Potency entry in [1], in assay [2], in [3], in assay [5], in [9] and in [10] was “inactive” in each case. Further, in assay [7], the Potency entry is “inactive”. In assay [4], the compound was classed as inactive. Further, the max activation in assay [8] is 0.101%.

Turning to `CCOC(=O)c1cc(=O)c2c(OCC(COc3cccc4oc(C(=O)OCC)cc(=O)c34)OC(=O)[C@@H](N)CCCCN)cccc2o1`, the Potency result in assay [1], in assay [2], in [3], in assay [5], in [6] and in assay [7] was “inactive” in each case. Further, the compound was classed as inactive in assay [4].

With `O=C(O)C(=O)Cc1c[nH]c2ccccc12`, the Potency result in assay [1], in [2], in [3] and in assay [5] was “inactive” in each case. In assay [4], the compound was called inactive. Also, the Potency in assay [6] is 30.6 µM (active); in [7], 28.3 µM (active).

For the compound `Cc1cccc(C)c1NC(=O)CN1CCCCCC1`, the Potency entry in assay [1], in assay [2], in [3], in [5] and in assay [10] was “inactive” in each case. The outcome in assay [4] was inactive. Besides, in assay [8], the max activation was -0.265%. Also, the Potency in [9] is 14.1 µM (active); in assay [7], 12.3 µM (active).

Take `O=C(O[C@@H](C(=O)O)[C@@H](OC(=O)c1ccccc1)C(=O)O)c1ccccc1`: the Potency result in [1], in assay [2], in assay [3], in assay [5] and in [6] was “inactive” throughout. In assay [4], the result was inactive. In addition, the Potency in [7] was 40.6 µM (active).

For `Cc1c(-c2ccccc2)oc2c(C(=O)OCCN3CCCCC3)cccc2c1=O`, the Potency entry in assay [1], in assay [2], in [3], in assay [6], in assay [9] and in assay [10] was “inactive” in each case. Moreover, the call in [4] was inactive. The max activation in assay [8] was -3.87%. Also, the Potency in [7] is 5.49 µM (active).

Take `CC(=O)O[C@H]1CC[C@@]2(C)C(=CC[C@@H]3[C@@H]2CC[C@]2(C)C(C(C)=O)=CC[C@@H]32)C1`: the Potency entry in assay [1], in [2], in assay [3], in assay [5], in [6] and in assay [7] was “inactive” throughout. Further, the compound was classed as inactive in [4].

Take `O=C1CCCCCCCCCCC(=O)OCCO1`: the Potency result in [1], in assay [2], in [3], in assay [5], in assay [6] and in assay [7] was “inactive” in each case. Also, the compound was called inactive in assay [4].

As for `CN1CCC[C@@H]1Cc1c[nH]c2ccc(CCS(=O)(=O)c3ccccc3)cc12`, the Potency result in assay [1], in [2], in assay [3] and in assay [5] was “inactive” throughout. In assay [4], the call was inactive. The max activation in assay [8] was 0.279%. Further, in assay [7], the Potency was 13.8 µM (active).

As for `CCCCN1C[C@H](O)[C@@H](O)[C@H](O)[C@H]1CO`, the Potency entry in assay [1], in assay [2], in assay [3], in assay [6], in assay [9] and in [10] was “inactive” throughout. The Potency entry in assay [7] is “inactive”. In addition, the compound was called inactive in [4]. Further, the max activation in assay [8] was -1.78%.

Regarding `COc1nc(C)nc(NC(=O)NS(=O)(=O)c2ccccc2OCCCl)n1`, the Potency result in assay [1], in assay [2], in assay [3], in [5] and in assay [7] was “inactive” throughout. For the same compound, in assay [4], the call was inactive.

Regarding `O=[N+]([O-])c1nccn1CO[C@@H](CO)[C@H](O)CO`, the Potency result in assay [1], in assay [2], in assay [3] and in [5] was “inactive” each time. For the same compound, in [4], the call was inactive. Also, the Potency in assay [7] is 38.9 µM (active).

Consider `CC(=O)Oc1cc(C(C)C)c(OCCN(C)C)cc1C`, for which the Potency result in assay [1], in assay [2], in [3], in [5], in assay [9] and in assay [10] was “inactive” throughout. The result in assay [4] was inactive. In addition, the max activation in [8] is -1.16%. Also, the Potency in assay [7] was 15.5 µM (active).

Regarding `CCCCCCC`, the Potency result in assay [1], in assay [2], in assay [3], in assay [5] and in [7] was “inactive” in each case. Moreover, the call in assay [4] was inactive.
